Measurements from PubChem BioAssay (NCI).
The panel holds about 83,000 compounds, 20% with a hit somewhere; the sample as a whole holds those more often.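 Plates (96-well) were seeded with cells, treated with compound at one concentration, and incubated for 48 hours before percent growth was determined.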 Unmarked numbers belong to inactive results. Active and inactive are the calls of the source. Rule for the calls: active = growth percent below 10; inactive = the rest.

These molecules were tested on HCC-2998 colon (assay: NCI-60 one-dose screen, 48 h (100 = growth as untreated, 0 = no growth, -100 = all killed)). Settings: 10 µM unless noted.

Compound | growth
O=C(Cn1c2ccccc2c2ccncc21)N/N=C/c1c[nH]c2ccccc12 | 87.5%
O=C(Nc1ccccc1Cl)c1c[nH]c(=O)c(-c2ccc(N3CCCOC4(CC4)C3)cc2)c1 | 67.5%
OC(COc1ccccc1Cl)CN1CCN(c2ccc(Cl)cc2)CC1 (stereo not drawn) | 102%
Nc1nccc2c1ccn2-c1ccc(NC(=O)Nc2cccc(C(F)(F)F)c2)cc1 | 115%
O=C(Nc1ccc(-n2ccc3c(NC(=O)c4ccccc4)nccc32)cc1)Nc1cccc(C(F)(F)F)c1 | 67.8%
O=C1C(Cl)=C(Nc2ccccc2)C(=O)C(Cl)=C1Nc1ccccc1 | 116%
CC(=O)Nc1ccc([I+]c2ccc([N+](=O)[O-])cc2)cc1 | 106%
CCN1CCN(Cc2ccc(NC(=O)Nc3cccc(-n4ccc5c(NC(=O)c6ccccc6)nccc54)c3)cc2C(F)(F)F)CC1 | 102%
CC(=O)N[C@@H](CNC(=O)c1cc(NC(=O)c2cc(NC(=O)c3cc(NC(=O)c4nccn4C)cn3C)cn2C)cn1C)CC(=O)Nc1cn(C)c(C(=O)Nc2cc(C(=O)Nc3cc(C(=O)Nc4cc(C(=O)NCCCN(C)CCCNC(=O)c5cccc(C(=O)O)c5)n(C)c4)n(C)c3)n(C)c2)n1 | 106%
CCOC(=O)c1cnc2c(OC)ccc(OC)c2c1Cl | 117%
NS(=O)(=O)c1ccc(Nc2nc(O)c(/C=C3\C=Nc4ccccc43)s2)cc1 | 116%
CNC(=O)NN | 101%
Cc1cc(O[C@@H]2O[C@@H](C)[C@H](O)[C@@H](O)[C@H]2O)c2c3c(c(O[C@@H]4O[C@@H](C)[C@H](O)[C@@H](O)[C@H]4O)cc2c1)C(=O)c1c(O)cccc1C3=O | 91.1%
Cc1cccc(Cc2cnc(NC(=O)CCc3ccc(C)o3)s2)c1 | 23.7%
C=CC(=O)NC(=O)Nc1ccccc1Cl | 110%
COc1ccc(-c2nn(-c3ccc(NC(=O)Nc4ccc(Cl)c(C(F)(F)F)c4)cc3)cc2-c2ccncc2)cc1Cl | 11.3%
CC(C)CNCC(O)COc1ccc(C(C)(C)c2ccc(OCC(O)CNCC(C)C)cc2)cc1 (stereo not drawn) | -24.5% (active)

Compound | growth
Cc1ccc2[nH]c3nc4cccnc4c(C)c3c2c1 | 92.7%
O=C(Nc1ccc(-n2ccc3c(NC(=O)c4ccccc4)nccc32)cc1)c1ccc(Cl)c(C(F)(F)F)c1 | 19.7%
Nc1nccc2c1ccn2-c1cccc(NC(=O)c2ccc(N3CCOCC3)c(C(F)(F)F)c2)c1 | 23.9%
COc1ccc(/C=C/C(=O)/C=C(/C=C/c2ccc(OC)c(OC)c2OC)OB(F)F)c(OC)c1OC | 59.2%
Cc1cc[n+](CCCC[n+]2ccc(C)cc2)cc1 | 103%
COC1=C(OC)C(=O)C=CC1=O | 125%
Cc1ccccc1C[P+](c1ccccc1)(c1ccccc1)c1ccccc1 | 12.2%
CC/C(=C(\CC)c1ccc(OCCN(CC)CC)cc1)c1ccc(OCCN(CC)CC)cc1 | 63.2%
COc1ccc(-c2cnc(-c3ccc(F)cc3)[nH]2)cc1 | -10% (active)
O=C(Nc1ccc(-n2cc(-c3ccncc3)c(-c3ccc(O)c(Cl)c3)n2)cc1)c1ccc(Cl)c(C(F)(F)F)c1 | 25.9%
O=C(Nc1ccc(-n2ccc3c(NC(=O)c4ccccc4)ncnc32)cc1)c1ccc(Cl)c(C(F)(F)F)c1 | 48.2%
C=CC(=O)Nc1cccc(Nc2nc(Nc3ccc(OCCOC(F)F)cc3)ncc2F)c1 | 35.8%
O=[N+]([O-])c1cccc(C(c2ccccc2)c2ccccc2)c1 | 92.5%
O=C(NCCNc1nccc(-c2c(-c3cccc(O)c3)nc3sccn23)n1)Nc1cccc(C(F)(F)F)c1 | 23%
O=C(Nc1cccc(-n2ccc3c(NC(=O)c4ccccc4)nccc32)c1)c1cc(N2CCOCC2)cc(C(F)(F)F)c1 | 28.8%
O=C(Nc1ccc(-n2cc(-c3ccncc3)c(-c3ccc(O)c(Cl)c3)n2)cc1)c1cc(C(F)(F)F)cc(C(F)(F)F)c1 | 83.6%
